In all, about 2,100 compounds went through this assay and about 770 (37%) were called active. This is one part of the list. A number with no mark means an inactive call.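 The calls were made as follows: active = by-eye trace score of 1 for enhancers or -1 for inhibitors, so actives lie on both sides (some results past the limit were not filed as active); inactive = score 0, or 3 fluorescent, or 4 baseline rise.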

The test deals with G protein-activated inward rectifier potassium channel 2 (Homo sapiens) + G protein-activated inward rectifier potassium channel 1 (Homo sapiens) (UniProt P48051+P48549). Briefly: GIRK1/2 thallium flux modulators, retest, confirmation, cell-based, HEK293 rmGlu8/hGIRK1/2, FluoZin-2 (AID 623911). To be noted: HEK293 rmGlu8/hGIRK1/2, thallium flux FluoZin-2; actives lie on both sides; glutamate co-added at its EC20 level.
Sequence of G protein-activated inward rectifier potassium channel 2 (Homo sapiens) + G protein-activated inward rectifier potassium channel 1 (Homo sapiens) (P48051 whole entry, looked up): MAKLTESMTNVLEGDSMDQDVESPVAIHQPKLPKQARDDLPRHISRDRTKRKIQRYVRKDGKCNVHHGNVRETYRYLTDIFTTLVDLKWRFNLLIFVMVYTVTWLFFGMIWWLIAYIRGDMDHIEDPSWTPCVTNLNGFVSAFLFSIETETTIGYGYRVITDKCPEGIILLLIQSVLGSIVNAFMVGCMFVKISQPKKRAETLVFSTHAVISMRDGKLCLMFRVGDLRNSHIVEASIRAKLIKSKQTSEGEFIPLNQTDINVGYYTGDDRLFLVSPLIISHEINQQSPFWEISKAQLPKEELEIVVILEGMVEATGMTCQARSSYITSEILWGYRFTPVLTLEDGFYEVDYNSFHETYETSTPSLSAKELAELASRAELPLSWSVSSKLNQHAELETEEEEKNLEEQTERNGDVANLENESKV
Sequence of G protein-activated inward rectifier potassium channel 2 (Homo sapiens) + G protein-activated inward rectifier potassium channel 1 (Homo sapiens) (P48549 whole entry, looked up): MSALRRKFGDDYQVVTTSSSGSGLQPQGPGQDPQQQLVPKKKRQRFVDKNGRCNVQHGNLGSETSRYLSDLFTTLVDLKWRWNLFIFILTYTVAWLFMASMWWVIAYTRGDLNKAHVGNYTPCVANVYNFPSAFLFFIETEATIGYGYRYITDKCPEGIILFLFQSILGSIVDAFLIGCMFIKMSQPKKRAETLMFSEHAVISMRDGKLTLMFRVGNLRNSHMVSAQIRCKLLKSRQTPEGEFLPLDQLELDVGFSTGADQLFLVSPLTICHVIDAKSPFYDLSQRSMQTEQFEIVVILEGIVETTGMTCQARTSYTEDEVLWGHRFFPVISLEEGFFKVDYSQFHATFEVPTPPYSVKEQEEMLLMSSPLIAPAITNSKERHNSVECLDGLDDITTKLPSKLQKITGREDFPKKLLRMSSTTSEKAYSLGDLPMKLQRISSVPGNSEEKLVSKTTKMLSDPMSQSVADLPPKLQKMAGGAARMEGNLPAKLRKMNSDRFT
As for `Cc1cc(C)c2oc(-c3ccc(C)c(NC(=S)NC(=O)c4cccs4)c3)nc2c1`, the manual score is 0.

Turning to `CCCn1c(C)cc(/C=C(\C#N)C(=O)OCC(=O)Nc2cccc(OC)c2)c1C`, the manual score was 1 (active).

Regarding `CCOc1ccc(C2=NNC(c3cccs3)=Nc3ccc(OC)cc32)cc1`, the manual score is 0.

In the case of `CCn1c(SCC(N)=O)nc2sc3c(c2c1=O)CCCC3`, the manual score was 1 (active).

`C=CCSc1nc2sc3c(c2c(=O)n1CC)CCc1ccccc1-3`: the manual score is 1 (active).

For `COc1ccc(CN(C)CC(=O)NC(=O)NCc2ccccc2)cc1OC`, the manual score is 0.

On to `CCOc1ccc(-n2c(SCc3nc(-c4cccs4)no3)nnc2-c2ccncc2)cc1`, for which the manual score is 0.

For the compound `CN1C(=O)c2oc3ccccc3c(=O)c2C1c1ccccn1` (stereo not drawn), the manual score was 0.

With `Cc1cccc(C(=O)N2CCC(Cc3ccccc3)CC2)c1[N+](=O)[O-]`, the manual score was -1 (active).

`COc1ccc(CNc2nc(-c3cccnc3)nn2C(=O)c2ccco2)cc1`: the manual score is 0.

Turning to `CC(C)(C)c1nnc(N/N=C/c2ccccc2)n(N)c1=O`, the manual score is 0.

For the compound `CCOC(=O)Cn1c(=N)n(Cc2ccccc2F)c2ccccc21`, the manual score is -1 (active).

Turning to `CC(C)(C)C1CCc2[nH]nc(C(=O)O)c2C1` (stereo not drawn), the manual score was 0.5.

Consider `CCOC(=O)C1=C(O)C(=O)N(c2ccc(S(N)(=O)=O)cc2)C1c1ccccc1` (stereo not drawn), for which the manual score is 0.

With `COc1ccc(OC)c(S(=O)(=O)N(C)CC(=O)N2CCN(c3ccccc3F)CC2)c1`, the manual score is 0.

With `Cc1noc(C)c1S(=O)(=O)N1CCC(Cc2ccccc2)CC1`, the manual score is 0.

Regarding `O=C(NC(=S)Nc1ccccc1)c1cc(-c2ccccc2)nc2ccccc12`, the manual score was 0.

For `CCCCC(=O)N1CCCC(c2nc3c(nnn3Cc3cc(C)ccc3C)c(=O)[nH]2)C1` (stereo not drawn), the manual score is 0.

For `CSCSC1=C(C#N)C(c2ccccc2Cl)C(C(C)=O)=C(C)N1` (stereo not drawn), the manual score was -1 (active).

As for `O=C(CSc1nc(-c2ccccc2)cc(=O)[nH]1)N1CCc2ccccc21`, the manual score was 0.

With `CCOC(=O)C1=C(CC)Nc2ccccc2N=C1NC(=O)Nc1ccc(Cl)c(Cl)c1`, the manual score is 1 (active).

In the case of `Fc1ccccc1CNC(=S)Nc1ccc(Cl)cc1`, the manual score is 1 (active).

As to `N#C/C(=N\Nc1ccc(Cl)cc1)C(=O)c1ccccc1`, the manual score is -1 (active).

Take `CCN(C(=O)CN1CCN(c2ccccc2O)CC1)c1c(N)n(Cc2ccccc2)c(=O)[nH]c1=O`: the manual score is 0.

As to `Cc1ccc(S(=O)(=O)N2CCN(C)CC2)cc1-c1nnc2c3ccccc3c(C)nn12`, the manual score was 0.

Consider `Cc1ccc(/C(O)=C2\C(=O)C(=O)N(c3cc(C)on3)C2c2cccc(Br)c2)cc1` (stereo not drawn), for which the manual score is 0.

`C=CCn1c(SCC(=O)Nc2sc(C)c(C)c2C(=O)OCC)nnc1-c1sc(N)nc1C`: the manual score was -1 (active).

Regarding `N#Cc1c(-c2ccco2)nc(SCc2ccc(F)cc2)[nH]c1=O`, the manual score is 0.
